In PubChem BioAssay (EPA / NIEHS):
Results filed as inconclusive are left out. The source made the active and inactive calls. How the source made its calls, unless noted: active means hit-call score of the fitted dose curve at least 0.9, where 1 is the maximum; inconclusive means response in the unintended direction; inactive means score below 0.9.

Legend:
[1] = CCTE_Harrill_HTTr_Viability_MCF7: CCTE's 6-hour Cell Viability Assessment for the High-Throughput Transcriptomics (HTTr) Platform, in MCF-7 cells cultured in DMEM + 10% fetal bovine serum, Harrill Lab (AID 2284010; active means hit-call score of the fitted dose curve at least 0.9, where 1 is the maximum; inactive means score below 0.9)
Procedure, shortened: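 Eight-point concentration series, six-hour exposure. Propidium iodide exclusion imaged to assess membrane integrity as a cytotoxicity readout; bidirectional fitting was done with DMSO as negative control and activity baseline.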

[2] = CCTE_Harrill_HTTr_Apoptosis_MCF7: CCTE's 6-hour Apoptosis Assessment for the High-Throughput Transcriptomics (HTTr) Platform, in MCF-7 cells cultured in DMEM + 10% fetal bovine serum, Harrill Lab (AID 2284011; active means hit-call score of the fitted dose curve at least 0.9, where 1 is the maximum; inactive means score below 0.9)
Procedure, shortened: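 Cells are dosed with test chemicals at eight concentrations and imaged 6 hours later for caspase-3/7 activity using a green fluorogenic detection reagent. Activity is fitted in both directions against DMSO controls.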

[3] = CCTE_Harrill_HTTr_CellCount_MCF7: CCTE's Cell Proliferation Assessment for the High-Throughput Transcriptomics (HTTr) Platform, Harrill Lab (AID 2284012);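 further: count of Hoechst-stained nuclei per well by high-content imaging in MCF-7 cells; cells exposed to compound for six hours; intended direction is loss of nuclei count meaning fewer cells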
Procedure, shortened: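 For this full-screen endpoint, MCF-7 cultures received eight compound dilutions for six hours. Well nuclei counts from Hoechst imaging were analyzed relative to DMSO.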

PGR (gene 5241) = PGR (gene 5241) (UniProt P06401); assay: TOX21_PR_LUC_Followup_Antagonist: Tox21 HEK293 Progesterone Receptor (PR) Antagonism Luciferase Follow-Up Assay (AID 2283938);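 further: curve fitted upward as signal gain over DMSO baseline despite antagonist label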
Procedure, shortened: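 A follow-up to the PR bla screen using HEK293-PR-A-luc cells, multiplexed with cell viability to flag cytotoxicity. Reporter luminescence after 16 h compound exposure was analysed relative to DMSO.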

[4] = target: Thyroid hormone receptor alpha (Rattus norvegicus) + Thyroid hormone receptor beta (Rattus norvegicus) (UniProt P18113+P63059); assay: TOX21_TR_LUC_GH3_Agonist_Followup: Tox21 GH3 Thyroid Hormone Receptor Agonism Luciferase Follow-Up Assay (AID 2283939)
Procedure, shortened: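 Agonist-mode confirmatory run: 15 concentrations (5 nM to 92 uM final) on GH3 rat pituitary cells, 24 h at 37C/5% CO2, T3 as positive control. Luminescence read with ONE-Glo after 30 min.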

THRA (gene 7067) = THRA (gene 7067) (UniProt P10827); assay: TOX21_TRA_COA_Agonist_Followup_ratio: Tox21 Thyroid Hormone Receptor alpha Agonism through Coactivator Recruitment Follow-Up Assay, Ratio (AID 2283948; active means hit-call score of the fitted dose curve at least 0.9, where 1 is the maximum; inactive means score below 0.9)
Procedure, shortened: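 First, compound was incubated with 2.5 nM GST-TRα LBD in 0.10% BSA. Next, 200 nM fluorescein-SRC-2 and 2 nM Tb-anti-GST antibody were added. Finally, the 520:495 nm ratio was normalized to DMSO and T3 controls.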

THRB (gene 7068) [5] = target: THRB (gene 7068) (UniProt P10828); assay: TOX21_TRB_BLA_Agonist_Followup_ratio: Tox21 Thyroid Hormone Receptor beta Agonism Beta-lactamase (BLA) Follow-Up Assay, Ratio (AID 2283954)
Procedure, shortened: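 Agonist mode: compounds (11-point, triplicate) incubated 18 h with HEK293T cells carrying GAL4-DBD/human TRβ-LBD and UAS-β-lactamase. Blue/green (460/530 nm) FRET ratio read after 2 h CCF4-AM loading; CellTiter-Glo viability run in the same plates.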

THRB (gene 7068) [6] = target: THRB (gene 7068) (UniProt P10828); assay: TOX21_TRB_COA_Agonist_Followup_ratio: Tox21 Thyroid Hormone Receptor beta Agonism through Coactivator Recruitment Follow-Up Assay, Ratio (AID 2283963; active means hit-call score of the fitted dose curve at least 0.9, where 1 is the maximum; inactive means score below 0.9)
Procedure, shortened: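 GST-TRb LBD 5.0 nM + 0.10% BSA + cpd; add fluorescein-SRC-2 200 nM / Tb anti-GST Ab 2 nM; TR-FRET ex 340, em 520:495; norm DMSO 0%, T3 100%.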

[7] = target: Retinoic acid receptor RXR-alpha (Homo sapiens) (UniProt P19793); assay: TOX21_TR_RXR_BLA_Agonist_Followup_ratio: Tox21 Thyroid Hormone Receptor beta Retinoid X Receptor alpha (RXRa) Agonism Beta-lactamase (BLA) Follow-Up Assay, Ratio (AID 2283968)
Procedure, shortened: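 Agonism is scored as an increase in the 460:530 nm beta-lactamase substrate ratio over DMSO in RXRa-UAS-bla HEK293T cells exposed for 16 h to 11 compound concentrations.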

[8] = TOX21_TR_RXR_BLA_Agonist_Followup_viability: Viability Assessment in the Tox21 Thyroid Hormone Receptor beta Retinoid X Receptor alpha (RXRa) Agonism Beta-lactamase (BLA) Follow-Up Assay (AID 2283970)
Procedure, shortened: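 Luminescent ATP read (CellTiter-Glo) after 16h exposure of RXRa-UAS-bla HEK293T cells at 37C/5% CO2. Activity normalized to DMSO; signal loss scored as reduced viability.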

DIO1 (gene 1733) = assay: CCTE_GLTED_hDIO1: CCTE's human Deiodinase 1 (DIO1) Inhibition Assay, Great Lakes Toxicology and Ecology Division (GLTED) Lab (AID 2283987);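 further: isolated human DIO1 enzyme in a cell-free setup rather than cells; enzyme activity read as free iodide liberated from substrate via Sandell-Kolthoff colorimetry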
Procedure, shortened: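 Cell-free hDIO1 assay, triplicate plates. Absorbance of the Sandell-Kolthoff reaction reports enzyme-liberated iodide; iodinated chemicals or nitrite, iron and thiocyanate may interfere.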

[9] = target: Nucleoli Translocation, AR (gene 367) (UniProt P10275); assay: UPITT_HCI_U2OS_AR_TIF2_Nucleoli_Antagonist: University of Pittsburgh U2OS Androgen Receptor-Transcriptional Intermediary Factor 2 (AR-TIF2) Antagonism High Content Imaging Assay for Nucleoli Translocation (AID 2283997)
Procedure, shortened: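 Compounds are added at 20 uM final concentration in 0.2% DMSO to U2OS cells carrying AR-RFP and TIF2-GFP fusions. Nucleolar AR-RFP fluorescence is then quantified by automated imaging. Antagonism is fitted positively against DHT baseline.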

[10] = target: Nucleoli Translocation, AR (gene 367) (UniProt P10275); assay: UPITT_HCI_U2OS_AR_TIF2_Nucleoli_Agonist: University of Pittsburgh U2OS Androgen Receptor-Transcriptional Intermediary Factor 2 (AR-TIF2) Agonism High Content Imaging Assay for Nucleoli Translocation (AID 2283998)
Procedure, shortened: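 Red-tagged human androgen receptor co-expressed with GFP-tagged TIF2 serves as the binding reporter. Primary testing used 20 uM final (0.2% DMSO); follow-up dose response covered 0.195 to 50 uM final (0.5% DMSO).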

[11] = target: Ratio of Nucleoli Translocation and Cytoplasm, AR (gene 367) (UniProt P10275); assay: UPITT_HCI_U2OS_AR_TIF2_Nucleoli_Cytoplasm_Ratio_Agonist: University of Pittsburgh U2OS Androgen Receptor-Transcriptional Intermediary Factor 2 (AR-TIF2) Agonism High Content Imaging Assay for Ratio of Nucleoli Translocation and Cytoplasm (AID 2284000);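 further: hits raise the red nucleolar to cytoplasm ratio above vehicle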
Procedure, shortened: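 Human osteosarcoma U2OS line, AR-RFP plus TIF2-GFP; compounds 0.195–50 uM final, 0.5% DMSO. Readout: nucleolar/cytoplasmic RFP ratio by HCI, positive direction vs DMSO baseline.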

[12] = CCTE_Shafer_MEA_acute_spike_number: CCTE's Neural Acute Assay for Total Number of Spikes, Shafer Lab (AID 2284008; active means hit-call score of the fitted dose curve at least 0.9, where 1 is the maximum; inactive means score below 0.9;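 on AC50: curve fitted for decrease in spike count so AC50 reflects inhibitors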)
Procedure, shortened: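 Cortical neurons from rat, matured to DIV 13 or 15 on microelectrode arrays, are recorded at 37 C before and during 40-min exposure to 0.03-40 uM compound. Wells need >/= 10 active electrodes.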

[13] = CCTE_Shafer_MEA_acute_firing_rate_mean: CCTE's Neural Acute Assay for Mean Firing Rate, Shafer Lab (AID 2284009; active means hit-call score of the fitted dose curve at least 0.9, where 1 is the maximum; inactive means score below 0.9;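 further: analyzed for loss of signal so actives lower firing rate relative to DMSO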)
Procedure, shortened: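 Rat cortical neuron cultures matured to DIV 13 or 15, equilibrated 20 min at 37 C, then recorded 40 min for baseline. Compound (0.03-40 uM) added and a further 40 min recorded; percent change in mean firing rate calculated per well.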

[14] = CCTE_Shafer_MEA_acute_burst_number: CCTE's Neural Acute Assay for Single-Electrode Bursts, Shafer Lab (AID 2284013; active means hit-call score of the fitted dose curve at least 0.9, where 1 is the maximum; inactive means score below 0.9)
Procedure, shortened: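 Percent change in single-electrode burst number per well, from 40-min recordings taken before and after adding compound (0.03-40 uM) to primary rat cortical neurons on MEA plates at DIV 13 or 15, 37 C.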

[15] = CCTE_Shafer_MEA_acute_burst_duration_mean: CCTE's Neural Acute Assay for Mean Burst Duration, Shafer Lab (AID 2284014; active means hit-call score of the fitted dose curve at least 0.9, where 1 is the maximum; inactive means score below 0.9;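 further: hits are decreases in mean burst duration relative to DMSO controls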)
Procedure, shortened: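 Rat cortical cultures, DIV 13/15; 40 min baseline, then 40 min with compound (0.03-40 uM), 37 C. Spikes: 300-5000 Hz band-pass, 8x rms threshold. Read-out: % change in mean single-electrode burst duration, DMSO-referenced, loss direction.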

[16] = target: Ratio of Nucleoli Translocation and Cytoplasm, AR (gene 367) (UniProt P10275); assay: UPITT_HCI_U2OS_AR_TIF2_Nucleoli_Cytoplasm_Ratio_Antagonist: University of Pittsburgh U2OS Androgen Receptor-Transcriptional Intermediary Factor 2 (AR-TIF2) Antagonism High Content Imaging Assay for Ratio of Nucleoli Translocation and Cytoplasm (AID 2283999);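 further: antagonists lower the DHT-driven ratio of nucleolar to cytoplasmic red signal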
Procedure, shortened: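 This antagonist-mode endpoint tracks AR-RFP localisation, the nucleolus-to-cytoplasm intensity ratio, in TIF2-GFP-coexpressing U2OS cells. DMSO stays at or below 0.5%; testing spans 20 uM single-dose and 0.195–50 uM series, with DHT setting the activity baseline.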

[17] = TOX21_PR_LUC_Followup_Agonist_viability: Viability Assessment in the Tox21 HEK293 Progesterone Receptor (PR) Agonism Luciferase Follow-Up Assay (AID 2283941);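 further: loss of signal means cytotoxicity so actives lower viability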
Procedure, shortened: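 Seeding: HEK293-PR-A-luc, 3,000 cells/well, 5 h at 37C. Treatment: compound in DMSO, 16 h, 37C. Read: CellTiter-Glo ATP luminescence, signal loss taken as lower viability.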

Chain of Ratio of Nucleoli Translocation and Cytoplasm, AR (gene 367) (P10275 whole entry, looked up): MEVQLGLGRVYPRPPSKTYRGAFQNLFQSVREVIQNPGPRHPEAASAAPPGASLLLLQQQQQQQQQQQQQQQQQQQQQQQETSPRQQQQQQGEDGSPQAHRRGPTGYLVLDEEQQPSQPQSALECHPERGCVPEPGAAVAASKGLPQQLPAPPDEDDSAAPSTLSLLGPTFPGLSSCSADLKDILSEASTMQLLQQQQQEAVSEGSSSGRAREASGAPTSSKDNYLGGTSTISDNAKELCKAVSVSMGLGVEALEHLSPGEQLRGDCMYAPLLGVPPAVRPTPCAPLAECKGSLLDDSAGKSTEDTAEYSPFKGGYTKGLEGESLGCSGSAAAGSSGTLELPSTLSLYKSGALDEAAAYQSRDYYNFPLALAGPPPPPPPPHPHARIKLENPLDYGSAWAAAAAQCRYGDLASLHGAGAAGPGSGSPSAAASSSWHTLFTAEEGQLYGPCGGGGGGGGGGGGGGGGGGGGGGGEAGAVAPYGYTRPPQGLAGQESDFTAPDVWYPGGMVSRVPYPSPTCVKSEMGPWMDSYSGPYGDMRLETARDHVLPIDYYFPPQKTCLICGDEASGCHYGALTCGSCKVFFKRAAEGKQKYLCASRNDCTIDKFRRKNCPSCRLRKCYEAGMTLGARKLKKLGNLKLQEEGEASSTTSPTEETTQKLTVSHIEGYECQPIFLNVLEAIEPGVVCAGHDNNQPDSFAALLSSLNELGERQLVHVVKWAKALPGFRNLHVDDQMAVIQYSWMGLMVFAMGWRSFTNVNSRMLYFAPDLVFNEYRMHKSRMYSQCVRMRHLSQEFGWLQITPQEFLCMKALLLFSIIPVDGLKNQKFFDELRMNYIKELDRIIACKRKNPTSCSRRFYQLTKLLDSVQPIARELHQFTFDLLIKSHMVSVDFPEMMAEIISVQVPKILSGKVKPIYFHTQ
Chain of Nucleoli Translocation, AR (gene 367) (P10275 whole entry, looked up, the tested form may be a part): as the sequence (P10275 whole entry, looked up) above
Chain of THRB (gene 7068) (P10828 whole entry, looked up, the tested form may be a part): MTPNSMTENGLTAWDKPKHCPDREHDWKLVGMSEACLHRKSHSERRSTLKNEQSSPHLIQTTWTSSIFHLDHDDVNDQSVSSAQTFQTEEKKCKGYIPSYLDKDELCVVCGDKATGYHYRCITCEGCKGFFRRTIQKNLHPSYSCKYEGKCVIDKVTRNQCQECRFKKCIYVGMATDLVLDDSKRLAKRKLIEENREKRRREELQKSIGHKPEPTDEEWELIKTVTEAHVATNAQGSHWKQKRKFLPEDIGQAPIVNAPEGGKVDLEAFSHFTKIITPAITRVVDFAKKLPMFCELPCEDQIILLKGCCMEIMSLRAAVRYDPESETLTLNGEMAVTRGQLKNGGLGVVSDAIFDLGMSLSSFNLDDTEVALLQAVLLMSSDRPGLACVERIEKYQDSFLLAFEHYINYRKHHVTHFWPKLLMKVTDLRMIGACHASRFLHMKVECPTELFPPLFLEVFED
Chain of PGR (gene 5241) (P06401 whole entry, looked up): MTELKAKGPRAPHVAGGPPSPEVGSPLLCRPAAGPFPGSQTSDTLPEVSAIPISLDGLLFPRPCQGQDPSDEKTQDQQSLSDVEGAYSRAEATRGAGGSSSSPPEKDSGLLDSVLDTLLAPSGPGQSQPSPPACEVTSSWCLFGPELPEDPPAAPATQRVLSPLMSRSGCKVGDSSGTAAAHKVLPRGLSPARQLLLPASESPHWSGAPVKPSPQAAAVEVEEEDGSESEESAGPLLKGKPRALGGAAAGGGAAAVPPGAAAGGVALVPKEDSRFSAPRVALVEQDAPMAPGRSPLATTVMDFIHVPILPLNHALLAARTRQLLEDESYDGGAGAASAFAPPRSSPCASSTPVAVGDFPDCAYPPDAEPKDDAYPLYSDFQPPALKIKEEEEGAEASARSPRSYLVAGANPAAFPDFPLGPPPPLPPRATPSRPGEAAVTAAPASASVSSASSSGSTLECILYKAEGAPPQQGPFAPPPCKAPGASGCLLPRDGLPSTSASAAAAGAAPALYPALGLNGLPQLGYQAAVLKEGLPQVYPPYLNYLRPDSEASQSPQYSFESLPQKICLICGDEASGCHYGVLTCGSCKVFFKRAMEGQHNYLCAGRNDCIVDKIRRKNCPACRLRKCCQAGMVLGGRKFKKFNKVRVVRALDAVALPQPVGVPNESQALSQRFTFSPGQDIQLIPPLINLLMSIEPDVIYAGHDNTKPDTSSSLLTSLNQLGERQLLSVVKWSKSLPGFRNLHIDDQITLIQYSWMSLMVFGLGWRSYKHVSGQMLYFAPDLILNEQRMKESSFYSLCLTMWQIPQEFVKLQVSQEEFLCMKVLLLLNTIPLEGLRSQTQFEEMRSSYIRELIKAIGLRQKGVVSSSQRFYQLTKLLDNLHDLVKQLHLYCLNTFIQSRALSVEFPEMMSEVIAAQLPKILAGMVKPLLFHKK
Chain of Retinoic acid receptor RXR-alpha (Homo sapiens) (P19793 whole entry, looked up): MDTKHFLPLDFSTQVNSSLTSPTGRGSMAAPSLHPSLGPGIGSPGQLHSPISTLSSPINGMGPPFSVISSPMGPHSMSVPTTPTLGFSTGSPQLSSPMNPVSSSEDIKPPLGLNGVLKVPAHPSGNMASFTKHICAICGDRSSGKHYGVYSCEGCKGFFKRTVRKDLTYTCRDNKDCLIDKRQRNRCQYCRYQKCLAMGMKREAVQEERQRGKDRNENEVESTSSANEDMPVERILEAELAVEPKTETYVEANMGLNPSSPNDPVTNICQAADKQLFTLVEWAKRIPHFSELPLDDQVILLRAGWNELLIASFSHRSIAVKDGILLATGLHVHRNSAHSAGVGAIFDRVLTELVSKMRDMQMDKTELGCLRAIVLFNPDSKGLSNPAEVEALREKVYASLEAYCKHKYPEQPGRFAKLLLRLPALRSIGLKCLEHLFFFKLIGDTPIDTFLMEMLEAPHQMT
Chain of Thyroid hormone receptor alpha (Rattus norvegicus) + Thyroid hormone receptor beta (Rattus norvegicus) (P63059 whole entry, looked up): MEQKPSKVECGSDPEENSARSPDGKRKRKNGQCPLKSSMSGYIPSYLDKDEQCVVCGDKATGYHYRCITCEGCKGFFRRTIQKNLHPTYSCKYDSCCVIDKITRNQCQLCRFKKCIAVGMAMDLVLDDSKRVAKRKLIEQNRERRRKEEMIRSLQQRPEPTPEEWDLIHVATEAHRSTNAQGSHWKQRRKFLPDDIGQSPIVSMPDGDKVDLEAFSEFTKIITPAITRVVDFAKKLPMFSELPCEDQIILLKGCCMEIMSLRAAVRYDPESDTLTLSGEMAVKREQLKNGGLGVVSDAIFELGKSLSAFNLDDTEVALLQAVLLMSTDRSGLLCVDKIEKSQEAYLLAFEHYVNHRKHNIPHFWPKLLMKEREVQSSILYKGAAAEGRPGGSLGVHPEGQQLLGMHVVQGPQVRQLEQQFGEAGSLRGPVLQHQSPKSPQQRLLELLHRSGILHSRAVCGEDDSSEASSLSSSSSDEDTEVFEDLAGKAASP
Chain of Thyroid hormone receptor alpha (Rattus norvegicus) + Thyroid hormone receptor beta (Rattus norvegicus) (P18113 whole entry, looked up): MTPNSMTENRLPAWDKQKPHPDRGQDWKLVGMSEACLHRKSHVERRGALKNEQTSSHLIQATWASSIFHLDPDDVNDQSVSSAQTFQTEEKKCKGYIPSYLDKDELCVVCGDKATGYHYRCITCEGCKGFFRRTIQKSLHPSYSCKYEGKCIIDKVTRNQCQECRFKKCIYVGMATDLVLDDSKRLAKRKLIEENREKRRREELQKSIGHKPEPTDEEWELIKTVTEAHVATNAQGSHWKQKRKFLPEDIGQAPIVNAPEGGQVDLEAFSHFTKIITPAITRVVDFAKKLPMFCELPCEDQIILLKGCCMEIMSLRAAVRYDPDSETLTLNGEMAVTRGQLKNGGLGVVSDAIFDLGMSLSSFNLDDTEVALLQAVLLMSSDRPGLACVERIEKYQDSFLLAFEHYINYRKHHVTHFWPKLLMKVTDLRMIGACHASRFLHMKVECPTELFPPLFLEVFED
Chain of THRA (gene 7067) (P10827 whole entry, looked up, the tested form may be a part): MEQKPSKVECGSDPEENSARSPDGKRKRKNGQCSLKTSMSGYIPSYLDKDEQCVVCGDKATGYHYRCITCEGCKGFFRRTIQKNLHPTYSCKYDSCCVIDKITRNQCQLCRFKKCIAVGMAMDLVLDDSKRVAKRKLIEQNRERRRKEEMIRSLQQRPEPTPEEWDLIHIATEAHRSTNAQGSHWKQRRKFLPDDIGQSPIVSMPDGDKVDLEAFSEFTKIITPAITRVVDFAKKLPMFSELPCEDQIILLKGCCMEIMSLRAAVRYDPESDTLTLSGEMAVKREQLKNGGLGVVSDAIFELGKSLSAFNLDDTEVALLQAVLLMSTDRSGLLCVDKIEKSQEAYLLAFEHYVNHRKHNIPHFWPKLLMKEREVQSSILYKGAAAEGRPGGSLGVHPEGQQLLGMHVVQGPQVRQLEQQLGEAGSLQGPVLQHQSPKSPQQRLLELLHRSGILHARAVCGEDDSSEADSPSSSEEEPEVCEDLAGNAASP

With `CCCCCCCOC(=O)c1ccccc1C(=O)OCCCCCCC` the outcome [1] was “inactive”, the outcome [2] was “inactive” and the outcome [3] was “inactive”.
In the case of `C(=C(c1ccccc1)c1ccccc1)c1ccccc1`, the AC50 (PGR (gene 5241)) is reported as 32.3 µM (active).
With `CC(CCl)OP(=O)(OC(C)CCl)OC(C)CCl` (centres undefined) the outcome [1] was “inactive”, the outcome [2] was “inactive” and the outcome [3] was “inactive”.
For `C1COCCN1`, the outcome [1] was “inactive” and the outcome [2] was “inactive”.
In the case of `O=S(=O)(O)c1ccc2ccccc2c1`, the outcome [4] is reported as “inactive”, the outcome (THRA (gene 7067)) is reported as “inactive” and the outcome (THRB (gene 7068) [5]) is reported as “inactive”. For the same compound, the outcome (THRB (gene 7068) [6]) was “inactive”, the outcome [7] was “inactive” and the outcome [8] was “inactive”. The outcome [1] was “inactive” and the outcome [2] was “inactive”.
In the case of `O=C(O)C(F)(F)C(F)(F)C(F)(F)C(F)(F)C(F)(F)C(F)(F)C(F)(F)C(F)(F)C(F)(F)C(F)(F)C(F)(F)C(F)(F)F`, the AC50 (DIO1 (gene 1733)) is reported as 39 µM (active).
For `CCCCCC=O`, the outcome [1] was “inactive” and the outcome [2] was “inactive”.
With `O=C(O)C(F)(F)C(F)(F)C(F)(F)C(F)(F)C(F)(F)C(F)(F)C(F)(F)C(F)(F)C(F)(F)C(F)F` the AC50 (DIO1 (gene 1733)) was 88.7 µM (active).
In the case of `O=C(O)C=C(C(F)(F)F)C(F)(F)F`, the AC50 (DIO1 (gene 1733)) is reported as 20.2 µM (active).
With `[Co]` the outcome [9] was “inactive”, the outcome [10] was “inactive” and the outcome [11] was “inactive”.
With `CCCCC(CC)COP(=O)(O)OCC(CC)CCCC` (centres undefined) the AC50 [12] was 0.00652 µM (active), the AC50 [13] was 0.00651 µM (active) and the AC50 [14] was 0.003 µM (active). The outcome [15] was “inactive”.
With `CC(Cc1ccc(O)c(O)c1)C(C)Cc1ccc(O)c(O)c1` (centres undefined) the AC50 (DIO1 (gene 1733)) was 6.62 µM (active), the outcome [1] was “inactive” and the outcome [2] was “inactive”. For the same compound, the outcome [3] was “inactive”.
With `CNC(=S)NC` the outcome [9] was “inactive”, the outcome [16] was “inactive” and the outcome [1] was “inactive”. The outcome [2] was “inactive” and the outcome [3] was “inactive”.
With `O=C(O)C(F)(F)C(F)(F)C(F)(F)C(F)(F)C(F)(F)C(F)(F)C(F)(F)C(F)(F)Cl` the outcome (DIO1 (gene 1733)) was “inactive”.
In the case of `OC[C@@H](O)[C@@H](O)[C@H](O)[C@@H](O)CO`, the outcome [1] is reported as “inactive”, the outcome [2] is reported as “inactive” and the outcome [3] is reported as “inactive”.
In the case of `O=C(O)C(F)(F)C(F)(F)C(F)(F)C(F)(F)C(F)(F)C(F)(F)C(F)(F)C(F)(F)C(F)(F)C(F)(F)C(F)(F)C(F)(F)C(F)(F)F`, the AC50 (DIO1 (gene 1733)) is reported as 23.7 µM (active).
In the case of `C=CC(=O)OCC(F)(F)C(F)(F)C(F)(F)C(F)(F)COC(=O)C=C`, the AC50 (DIO1 (gene 1733)) is reported as 5.82 µM (active).
For `CCCCCCC(C)OC(=O)CCCCC(=O)OC(C)CCCCCC` (centres undefined), the outcome [9] was “inactive” and the outcome [11] was “inactive”.
For `Nc1ccc(S(=O)(=O)Nc2nccs2)cc1`, the outcome [8] was “inactive”, the outcome [1] was “inactive” and the outcome [2] was “inactive”. For the same compound, the outcome [3] was “inactive”.
For `C#C[C@]1(O)CC[C@H]2[C@@H]3CCc4cc(OC)ccc4[C@H]3CC[C@@]21C`, the outcome (PGR (gene 5241)) was “inactive”, the outcome [17] was “inactive” and the outcome [1] was “inactive”. For the same compound, the outcome [2] was “inactive” and the outcome [3] was “inactive”.
With `CCN(Cc1cccc(S(=O)(=O)O)c1)c1ccc(C(=C2C=CC(=[N+](CC)Cc3cccc(S(=O)(=O)O)c3)C=C2)c2ccc(O)cc2S(=O)(=O)[O-])cc1` the AC50 (DIO1 (gene 1733)) was 65 µM (active), the outcome [1] was “inactive” and the outcome [2] was “inactive”. For the same compound, the outcome [3] was “inactive”.
In the case of `O=C(Cl)C(F)(F)C(F)(F)C(F)(F)C(F)(F)C(F)(F)C(F)(F)C(F)(F)C(F)(F)F`, the AC50 (DIO1 (gene 1733)) is reported as 165 µM (active).
With `CN(C)Cc1ccccc1O` the outcome [9] was “inactive”, the outcome [10] was “inactive” and the outcome [16] was “inactive”. The outcome [11] was “inactive”.
With `CCCCCCOC(=O)c1ccccc1O` the outcome [9] was “inactive”, the outcome [10] was “inactive” and the outcome [16] was “inactive”. For the same compound, the outcome [11] was “inactive”, the outcome [12] was “inactive” and the outcome [13] was “inactive”. The outcome [14] was “inactive” and the outcome [15] was “inactive”.
With `CC/C=C\CCOC(C)=O` the outcome [1] was “inactive” and the outcome [2] was “inactive”.
